Experimental data from the supplement of paper PMC11732987, “Enantioselective OTUD7B fragment discovery through chemoproteomics screening and high-throughput optimisation” (Communications Chemistry, 2025).
Unmarked numbers belong to inactive results.

What was measured:
Assay in all cases: log2 ratio of Biotin-Ahx-Ub-VS probe labelling (fragment/DMSO); higher = less target engagement (more negative = stronger competition), active = hit call of the paper (q ≤ 0.05, log2 ratio ≤ -1)
Details in all cases: compound concentration: 200 uM; treatment time: 3 h
OTUD6B = target: T1, OTUD6B (UniProt Q8N6M0)
T1 sequence (whole entry): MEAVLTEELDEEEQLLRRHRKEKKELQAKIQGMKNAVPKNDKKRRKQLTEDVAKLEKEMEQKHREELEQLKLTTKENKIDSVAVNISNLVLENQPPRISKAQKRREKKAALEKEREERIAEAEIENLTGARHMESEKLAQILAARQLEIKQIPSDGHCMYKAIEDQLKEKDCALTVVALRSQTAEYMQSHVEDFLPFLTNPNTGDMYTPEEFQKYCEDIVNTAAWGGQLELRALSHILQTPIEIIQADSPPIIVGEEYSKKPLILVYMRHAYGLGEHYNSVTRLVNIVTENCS
Procedure, shortened: (§1)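 Global-median-normalised Spectronaut label-free quantities were compared by unpaired t-test, and values are average log2 ratios of fragment over vehicle. Only proteins with ≥2 unique peptides were used. HEK293T lysate (495 µg per sample) was treated in triplicate with fragment at 200 µM or vehicle for 3 h and then with Biotin-Ahx-Ub-VS at 0.5 µM final for 1 h. Labelled DUBs were then NeutrAvidin-enriched, digested with LysC and trypsin, and run by diaPASEF LC-MS/MS.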

OTUD7B = target: T2, OTUD7B (UniProt Q6GQQ9)
T2 sequence (whole entry): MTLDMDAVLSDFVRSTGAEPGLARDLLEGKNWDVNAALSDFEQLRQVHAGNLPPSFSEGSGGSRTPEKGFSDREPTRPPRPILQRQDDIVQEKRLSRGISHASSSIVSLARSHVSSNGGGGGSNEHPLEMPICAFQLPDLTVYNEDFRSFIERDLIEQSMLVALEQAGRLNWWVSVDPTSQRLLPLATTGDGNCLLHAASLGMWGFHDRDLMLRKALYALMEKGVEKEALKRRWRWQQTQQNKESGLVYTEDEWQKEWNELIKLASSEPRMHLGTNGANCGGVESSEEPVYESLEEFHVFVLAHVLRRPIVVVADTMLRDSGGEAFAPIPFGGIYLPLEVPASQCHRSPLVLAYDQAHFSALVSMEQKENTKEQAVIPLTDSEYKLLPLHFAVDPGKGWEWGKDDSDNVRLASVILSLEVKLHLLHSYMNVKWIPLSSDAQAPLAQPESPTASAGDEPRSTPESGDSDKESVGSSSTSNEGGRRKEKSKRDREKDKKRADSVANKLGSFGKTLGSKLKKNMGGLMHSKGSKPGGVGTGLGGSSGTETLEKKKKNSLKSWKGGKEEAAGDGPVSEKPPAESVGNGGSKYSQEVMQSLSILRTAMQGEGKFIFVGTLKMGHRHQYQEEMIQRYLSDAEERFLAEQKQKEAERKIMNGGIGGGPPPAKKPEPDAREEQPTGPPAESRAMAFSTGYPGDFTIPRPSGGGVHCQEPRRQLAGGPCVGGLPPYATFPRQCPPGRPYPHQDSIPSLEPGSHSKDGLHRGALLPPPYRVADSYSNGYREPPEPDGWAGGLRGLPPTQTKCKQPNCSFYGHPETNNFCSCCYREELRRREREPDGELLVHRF
Procedure, shortened: as §1

PRPF8 = PRPF8 (UniProt Q6P2Q9)
Procedure, shortened: as §1

PSMD7 = target: T3, PSMD7 (UniProt P51665)
T3 sequence (whole entry): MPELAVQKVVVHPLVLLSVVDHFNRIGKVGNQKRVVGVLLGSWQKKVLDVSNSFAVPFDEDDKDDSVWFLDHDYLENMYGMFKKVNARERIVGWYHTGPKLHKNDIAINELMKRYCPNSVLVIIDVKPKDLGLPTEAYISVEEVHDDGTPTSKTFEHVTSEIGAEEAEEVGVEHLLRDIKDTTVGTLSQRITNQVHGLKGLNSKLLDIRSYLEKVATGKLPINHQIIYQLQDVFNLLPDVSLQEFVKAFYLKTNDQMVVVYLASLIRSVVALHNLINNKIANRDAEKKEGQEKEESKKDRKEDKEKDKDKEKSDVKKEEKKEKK
Procedure, shortened: as §1

UCHL1 = UCHL1 (UniProt P09936)
Chain of UCHL1 (P09936 whole entry, looked up): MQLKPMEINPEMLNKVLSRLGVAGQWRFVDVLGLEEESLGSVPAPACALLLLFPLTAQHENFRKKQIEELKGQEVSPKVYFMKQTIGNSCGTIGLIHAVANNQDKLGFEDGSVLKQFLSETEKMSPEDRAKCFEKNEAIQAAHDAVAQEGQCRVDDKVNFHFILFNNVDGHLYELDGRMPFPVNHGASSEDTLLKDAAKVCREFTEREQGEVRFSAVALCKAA
Procedure, shortened: as §1

UCHL3 = target: T4, UCHL3 (UniProt P15374)
T4 sequence (whole entry): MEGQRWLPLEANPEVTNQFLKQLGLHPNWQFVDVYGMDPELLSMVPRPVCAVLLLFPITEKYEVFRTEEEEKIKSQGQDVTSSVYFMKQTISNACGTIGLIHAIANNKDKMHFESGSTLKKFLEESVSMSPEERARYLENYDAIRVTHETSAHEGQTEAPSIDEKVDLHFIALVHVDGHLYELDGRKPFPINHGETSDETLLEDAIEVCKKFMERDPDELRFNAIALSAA
Procedure, shortened: as §1

UCHL5 = target: T5, UCHL5 (UniProt Q9Y5K5)
T5 sequence (whole entry): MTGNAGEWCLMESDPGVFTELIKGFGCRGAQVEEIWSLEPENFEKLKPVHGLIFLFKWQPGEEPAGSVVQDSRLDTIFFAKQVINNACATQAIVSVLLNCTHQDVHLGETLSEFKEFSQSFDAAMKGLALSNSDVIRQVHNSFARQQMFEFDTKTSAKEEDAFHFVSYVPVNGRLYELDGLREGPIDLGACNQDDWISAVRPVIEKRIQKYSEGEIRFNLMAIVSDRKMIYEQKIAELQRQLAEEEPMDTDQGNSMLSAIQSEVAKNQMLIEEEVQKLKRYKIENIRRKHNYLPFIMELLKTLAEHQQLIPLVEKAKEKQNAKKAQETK
Procedure, shortened: as §1

USP10 = USP10 (UniProt Q14694)
Chain of USP10 (Q14694 whole entry): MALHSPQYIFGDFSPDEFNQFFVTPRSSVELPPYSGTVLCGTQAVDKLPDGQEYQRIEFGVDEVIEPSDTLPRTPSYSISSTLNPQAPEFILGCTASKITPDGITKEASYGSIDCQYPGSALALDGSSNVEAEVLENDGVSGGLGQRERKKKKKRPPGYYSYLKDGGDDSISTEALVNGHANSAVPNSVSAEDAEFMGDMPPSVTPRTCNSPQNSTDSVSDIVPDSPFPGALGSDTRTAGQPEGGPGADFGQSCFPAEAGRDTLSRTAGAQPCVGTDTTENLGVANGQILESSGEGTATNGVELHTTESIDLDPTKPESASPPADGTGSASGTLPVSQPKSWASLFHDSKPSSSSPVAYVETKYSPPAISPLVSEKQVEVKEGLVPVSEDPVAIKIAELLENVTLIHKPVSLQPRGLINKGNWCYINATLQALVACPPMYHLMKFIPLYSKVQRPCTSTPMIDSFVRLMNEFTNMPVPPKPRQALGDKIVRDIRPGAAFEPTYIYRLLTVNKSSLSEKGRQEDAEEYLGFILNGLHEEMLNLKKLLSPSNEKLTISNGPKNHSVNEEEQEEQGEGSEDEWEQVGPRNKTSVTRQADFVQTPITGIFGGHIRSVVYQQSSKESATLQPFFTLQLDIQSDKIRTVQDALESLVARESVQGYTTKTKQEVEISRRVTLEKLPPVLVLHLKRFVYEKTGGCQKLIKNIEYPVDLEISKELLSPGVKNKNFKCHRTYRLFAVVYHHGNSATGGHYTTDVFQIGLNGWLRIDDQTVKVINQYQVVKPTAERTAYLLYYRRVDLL
Procedure, shortened: as §1

USP15 = target: T6, USP15 (UniProt Q9Y4E8)
T6 sequence (whole entry): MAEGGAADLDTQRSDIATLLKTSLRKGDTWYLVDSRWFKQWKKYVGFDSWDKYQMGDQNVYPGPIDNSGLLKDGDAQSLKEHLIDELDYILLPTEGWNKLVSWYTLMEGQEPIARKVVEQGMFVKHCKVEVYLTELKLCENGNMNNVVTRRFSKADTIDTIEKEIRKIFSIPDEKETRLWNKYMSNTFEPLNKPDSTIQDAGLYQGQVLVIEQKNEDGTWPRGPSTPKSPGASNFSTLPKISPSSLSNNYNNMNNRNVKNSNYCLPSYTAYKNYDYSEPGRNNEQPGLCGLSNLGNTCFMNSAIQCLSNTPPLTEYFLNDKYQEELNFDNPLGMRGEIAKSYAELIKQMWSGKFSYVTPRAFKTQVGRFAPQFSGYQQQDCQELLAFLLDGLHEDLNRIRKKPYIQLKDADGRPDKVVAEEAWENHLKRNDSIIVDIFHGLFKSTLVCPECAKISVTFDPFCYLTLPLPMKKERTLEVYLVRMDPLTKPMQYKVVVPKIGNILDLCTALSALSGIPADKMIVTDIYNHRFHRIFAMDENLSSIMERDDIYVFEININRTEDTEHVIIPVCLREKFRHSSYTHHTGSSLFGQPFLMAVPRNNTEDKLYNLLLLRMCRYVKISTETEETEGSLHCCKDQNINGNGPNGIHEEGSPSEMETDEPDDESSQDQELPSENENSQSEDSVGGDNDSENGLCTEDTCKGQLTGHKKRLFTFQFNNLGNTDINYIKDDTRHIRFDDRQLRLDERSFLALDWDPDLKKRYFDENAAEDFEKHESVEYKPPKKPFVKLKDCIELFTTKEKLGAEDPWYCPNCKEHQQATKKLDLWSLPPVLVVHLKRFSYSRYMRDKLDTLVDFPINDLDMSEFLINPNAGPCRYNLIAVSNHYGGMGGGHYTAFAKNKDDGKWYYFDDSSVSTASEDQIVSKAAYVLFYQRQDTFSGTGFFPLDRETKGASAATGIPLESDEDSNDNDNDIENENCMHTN
Procedure, shortened: as §1

O=C(O)C1Cc2ccccc2CN1C(=O)CCl (centres undefined)
log2 ratio of Biotin-Ahx-Ub-VS probe labelling (OTUD6B): -0.439 | log2 ratio of Biotin-Ahx-Ub-VS probe labelling (OTUD7B): -0.732 | log2 ratio of Biotin-Ahx-Ub-VS probe labelling (PRPF8): -0.175 | log2 ratio of Biotin-Ahx-Ub-VS probe labelling (PSMD7): -0.239 | log2 ratio of Biotin-Ahx-Ub-VS probe labelling (UCHL1): -1.8 (active) | log2 ratio of Biotin-Ahx-Ub-VS probe labelling (UCHL3): -0.19 | log2 ratio of Biotin-Ahx-Ub-VS probe labelling (UCHL5): -0.324 | log2 ratio of Biotin-Ahx-Ub-VS probe labelling (USP10): -0.112 | log2 ratio of Biotin-Ahx-Ub-VS probe labelling (USP15): -0.35
